High-throughput results (PubChem)
Rows were chosen to be rich in hits. Some 3.7% of all compounds tested hit in one or more screens of this group.
tim23-1 inh – growth inhibitors of tim23-1 mutant yeast | S. cerevisiae tim23-1 growth, BacTiter-Glo luminescence, 24 h | inhibition, % at 20 µM | actives 1.3% (n = 330,000) | AID 463212;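 active = growth inhibition of the mutant yeast at or above 50%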;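 note: temperature-sensitive mutant grown at 25 °C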
V-ATPase pHluor – yeast V-ATPase proton transport regulation by pHLuorin. actives 0.37% (n = 350,000). response, % at 10 µM. AID 504577. S. cerevisiae, pHLuorin cytosolic pH fluorescence; in the data active = response mostly above about 7.3%, no sharp cut-off; inactive = mostly below about 5.4%; note: actives read high
TIM10 inh – TIM10 yeast growth inhibition; actives 1.4% (n = 330,000); S. cerevisiae TIM10 strain growth, BacTiter-Glo luminescence, 24 h; inhibition, % at 10 µM;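 active = inhibition of 40% or more at the single tested concentration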;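 note: wild-type TIM10 isogenic control strain grown at permissive 25 °C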
tim10-1 inh – inhibits growth of tim10-1 mutant yeast. S. cerevisiae tim10-1 ts strain growth, BacTiter-Glo, 24 h. inhibition, % at 20 µM. actives 2.2% (n = 330,000);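 active = inhibition of at least 40%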;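 note: mutant grown at 25 °C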
PfHsp90 set2 – growth inhibition of yeast expressing Plasmodium Hsp90; S. cerevisiae expressing PfHsp90, BacTiter-Glo ATP, 48 h; yeast lacking PDR1 and PDR3 efflux regulators; inhibition, % at 9.4 µM; actives 0.32% (n = 310,000);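 active = every replicate shows inhibition above about 80%, whatever the replicate mean, limit read from the data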
tim10-1 confirm – confirmation of tim10-1 mutant yeast growth inhibitors | shares compounds with tim10-1 inh | S. cerevisiae tim10-1 ts strain growth, BacTiter-Glo, 24 h | inhibition, % at 20 µM | actives 56% (n = 7,400);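 active = inhibition of yeast growth at or above a set limit in either of two repeat tests at 20 µM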;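 note: tim10-1 mutant grown at permissive 25 °C to find synthetic lethal compounds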
TIM10 conf – confirmation of TIM10 yeast growth inhibitors; S. cerevisiae tim10 strain growth, BacTiter-Glo luminescence, 24 h; shares compounds with TIM10 inh; inhibition, % at 10 µM; actives 63% (n = 4,600);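 active = inhibition of yeast growth at or above a set limit in either of two replicates at 10 µM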; note: this counterscreen used the strain with wild-type TIM10
tim23-1 confirm – tim23-1 yeast growth inhibition, confirmed; shares compounds with tim23-1 inh; S. cerevisiae tim23-1 growth, BacTiter-Glo luminescence, 24 h; inhibition, % at 20 µM; actives 83% (n = 4,400); AID 463218;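 active = inhibition above about 39% in either of two replicate wells at 20 µM, limit read from the data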;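 note: temperature-sensitive tim23-1 mutant grown at 25 °C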
A number is an active result; i = inactive; nt = no result shown.

SMILES	tim23-1 inh	V-ATPase pHluor	TIM10 inh	tim10-1 inh	PfHsp90 set2	tim10-1 confirm	TIM10 conf	tim23-1 confirm
C=CCn1c(SCC(=O)Nc2ccc(Br)cc2)nc(O)c(CC)c1=O	i	i	i	i	i	nt	nt	nt
C#CCOCCOCCOCCNc1nc(N2CCN(C(=O)CCCCCCCCCCNC(=O)[C@H](CCCCN)n3cc(C)nn3)CC2)nc(N2CCN(C(=O)CCCCCCCCCCNC(=O)[C@H](CCCN=C(N)N)n3cc(C[C@@H](C)CC)nn3)CC2)n1	50	nt	i	40	nt	i	nt	64
CCN1CCc2c(sc(NC(=O)c3ccc(S(=O)(=O)N4CCCCCC4)cc3)c2C(=O)NC)C1	i	i	i	i	i	nt	nt	nt
O=[N+]([O-])c1cccc(-c2cc(-c3cc(Br)ccc3O)[nH]n2)c1	i	i	47	i	i	nt	43	nt
Cc1ccc(/C(N)=N/OC(=O)CCCc2ccccc2)cc1	70	i	60	54	i	49	63	66
CC(Sc1ccccc1)C(=O)N/N=C/c1cccnc1 (configuration not stated)	i	i	i	i	i	nt	nt	nt
CCOC(=O)N1CCc2c(sc(NC(=O)c3ccc(Cl)s3)c2C(N)=O)C1	66	nt	i	43	nt	46	nt	68
C(=C\c1nc(N2CCCCCC2)c2ccccc2n1)/c1ccccc1	50	i	44	46	i	31	i	i
COc1ccc2cc(/C=C/C(=O)c3ccco3)c(Cl)nc2c1	52	nt	46	45	nt	38	i	48
CCCCN(C(=O)C(C)Oc1cccc(Cl)c1)c1c(N)n(CCC)c(=O)[nH]c1=O (configuration not stated)	i	i	i	i	nt	nt	nt	nt
C/C(N)=C(/C#N)C(=O)CSc1nc2cc(Cl)ccc2s1	54	i	44	50	nt	46	37	56
COC(=O)C1=C(C)NC(=S)NC1c1ccc(-c2ccccc2C(=O)OC)o1 (configuration not stated)	i	i	i	i	i	nt	nt	nt
CCCc1cc(C(N)=O)c(NC(=O)c2ccoc2C)s1	65	i	i	47	i	34	nt	68
CCCN(CCC)CCNC(=O)C1(O)c2ccccc2NC(=O)N1c1cccc(OC)c1 (configuration not stated)	i	i	i	i	i	nt	nt	nt
CN(C)S(=O)(=O)N1CCC(Oc2ccc(C(=O)NC3CCOC(C)(C)C3)cc2)CC1 (configuration not stated)	i	i	i	i	i	nt	nt	nt
COc1ccc(Nc2cc(C)c3cc([N+](=O)[O-])ccc3n2)cc1	51	i	i	53	i	53	nt	67
CCN(C(=O)CSc1nnc(-c2cccc(Cl)c2)n1N)c1c(N)n(Cc2ccccc2)c(=O)[nH]c1=O	nt	i	nt	nt	i	nt	nt	nt
CCN(CC(=O)Nc1ccc2c(c1)OCCO2)C(=O)c1cc(=O)[nH]c2ccccc12	i	i	i	i	i	nt	nt	nt
O=C(NC1CCCCC1)C(c1ccccc1)N1CCC2(CC1)OCCO2 (configuration not stated)	i	i	i	i	i	nt	nt	nt
CN1CCN(C(c2ccc(C(F)(F)F)cc2)c2cc(Cl)c3cccnc3c2O)CC1 (configuration not stated)	66	nt	53	43	nt	36	i	70
CNC(=S)NNC(=O)COc1ccccc1C	i	i	i	i	i	nt	nt	nt
CC1CCN(C(=O)CSCC(=O)Nc2nc(-c3cccs3)cs2)CC1	54	i	i	43	i	i	nt	49
Cc1cccc(NS(=O)(=O)c2cccc(C(=O)NCC(c3ccc(F)cc3)N3CCOCC3)c2)c1 (configuration not stated)	nt	i	nt	nt	i	nt	nt	nt
Cc1onc(-c2c(Cl)cccc2Cl)c1C(O)c1ccccc1 (configuration not stated)	i	i	i	i	i	nt	nt	nt
CCC(C)(C)c1ccc(OCCCC[n+]2ccc(C)cc2)c(C(C)(C)CC)c1	60	nt	i	42	nt	i	nt	39
SMILES	tim23-1 inh	V-ATPase pHluor	TIM10 inh	tim10-1 inh	PfHsp90 set2	tim10-1 confirm	TIM10 conf	tim23-1 confirm
O=C1C(=O)c2c(C(=O)c3ccccc3)coc2-c2ccccc21	71	i	74	93	i	91	81	65
Cc1cc(C)n2nc(C(=O)OCC(=O)NCc3ccc(Cl)cc3)nc2n1	i	i	i	i	i	nt	nt	nt
O=[N+]([O-])c1cc(-c2ncccn2)c([N+](=O)[O-])s1	51	i	91	88	i	84	99	92
Cc1cc(C)c2cccc(NC(=S)NC(=O)c3ccccc3)c2n1	i	i	i	i	i	nt	nt	nt
COc1ccc2[nH]c3c4c(ccc3c2c1)C(=O)C=CC4=O	75.7	i	79.1	61.6	i	77.0	98.9	i
COc1ccccc1CNC(=O)/C(C#N)=C/c1ccc(OC)c(OC)c1OC	53	i	i	46	i	45	nt	i
Cn1c2ccccc2c(=O)c2c(=O)n(C3CCCCC3)c(-c3cccs3)nc21	61	i	i	43	i	36	nt	69
O=C(NC1CC1)c1cccc(NC(=O)C2CCN(S(=O)(=O)c3cccc(C(F)(F)F)c3)CC2)c1	nt	i	nt	nt	nt	nt	nt	nt
Cc1cccnc1Nc1nc(-c2ccc(O)cc2)cs1	75	i	i	57	i	i	nt	57
Cc1ccc(NC(=O)c2ccc3c(c2)C(=O)N(c2cc(C)ccc2C)C3=O)nc1	i	i	i	i	i	nt	nt	nt
O=C(O)c1cccc2c1-c1ccc(Cl)cc1C2	nt	i	nt	nt	nt	nt	nt	nt
OC1CCN(c2c3c(nc4cc(-c5cccc(F)c5)nn24)CCCC3)CC1	51	i	i	41	i	i	nt	i
Cc1occc1C(=O)Nc1sccc1C(N)=O	i	i	i	i	i	nt	nt	nt
Cc1ccc(C(=O)OCC(=O)N(CCc2ccccc2)Cc2ccccc2)cc1S(=O)(=O)N1CCOCC1	i	i	i	i	nt	nt	nt	nt
COc1ccccc1Cn1[nH]nnc1=S	i	i	i	i	i	nt	nt	nt
Cc1ccc2nc(Cl)c(/C=C/C(=O)c3ccco3)cc2c1	64	i	51	44	i	i	52	50
Cc1nn(-c2ccccc2)c(C)c1C(=O)NCc1ccccc1F	i	i	i	i	i	nt	nt	nt
Cc1ccc(S(=O)(=O)N2C[C@@H]3[C@H]4CC[C@H](C4)[C@@H]3[C@@H](C)[C@@H]2c2ccco2)cc1	i	i	i	i	i	nt	nt	nt
Cc1ccccc1Oc1nc(-c2ccccn2)nc2ccccc12	56	i	43	48	i	i	36	49
O=C(Nc1ccc(Cl)cc1C(=O)Nc1ccc(Br)cn1)c1ccco1	60	i	44	45	i	42	48	58
Cc1c(N2C(=O)/C(=C/C3CC=CCC3)SC2=S)c(=O)n(-c2ccccc2)n1C (configuration not stated)	51	i	i	48	nt	35	nt	47
Cc1cc(C)c2c(C)[nH]nc2n1	i	i	i	i	nt	nt	nt	nt
CCCCN(C(=O)COC(=O)C1(c2ccccc2)CC1)c1c(N)n(CCC)c(=O)[nH]c1=O	nt	i	nt	nt	nt	nt	nt	nt
